Test results reported in PubChem BioAssay AID1159580 (chemical genetic matrix, 2015).
Screen size: about 5,500 compounds; about 2,000 (36%) were called active. About 18% were inconclusive and are not listed. Rule as the data show it: active = normalized growth mostly below about 0.91 (no sharp cut-off); inconclusive = no clear call, values can overlap the other calls; inactive = mostly above about 0.92. Some of the results follow.

Test: chemical genetic growth profiling, strain panel (AID 1159580);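 also: tested at 20 µM; growth read once vehicle control cultures reached saturation at 30 °C; 1 = growth at the plate median or of vehicle wells; lower values mean less growth of the strain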
Conditions: growth OD

Measured: normalized growth

C=C1C2CC[C@@]3(C)[C@H](c4ccoc4)OC(=O)C[C@]13O[C@H]1CC(O)C(C)(C)C(CC(=O)OC)[C@@]21C (stereo not given in full)
inactive: S. cerevisiae deletion strains, locus YJL187C, strain SWE1, hits give low values 0.971 | S. cerevisiae deletion strains, locus YJR043C, strain POL32, hits give low values 1.01 | S. cerevisiae deletion strains, locus YJR066W, strain TOR1, hits give low values 0.922 | S. cerevisiae deletion strains, locus YKL009W, strain mrt4, hits give low values 1 | S. cerevisiae deletion strains, locus YKL068W, hits give low values 1.01 | S. cerevisiae deletion strains, locus YKL085W, strain MDH1 (second series), hits give low values 0.999 | S. cerevisiae deletion strains, locus YKL085W, strain MDH1, hits give low values 0.999 | S. cerevisiae deletion strains, locus YKL160W, strain elf1, hits give low values 0.984 | S. cerevisiae deletion strains, locus YKL190W, strain CNB1, hits give low values 0.987 | S. cerevisiae deletion strains, locus YKR001C, strain vps1, hits give low values 0.999 | S. cerevisiae deletion strains, locus YKR026C, strain gcn3, hits give low values 0.985 | S. cerevisiae deletion strains, locus YKR091W, strain srl3, hits give low values 0.965 | S. cerevisiae deletion strains, locus YLL001W, strain dnm1, hits give low values 0.989 | S. cerevisiae deletion strains, locus YLL026W, hits give low values 0.974 | S. cerevisiae deletion strains, locus YLL041C, strain sdh2, hits give low values 0.971 | S. cerevisiae deletion strains, locus YLR027C, strain aat2, hits give low values 0.99 | S. cerevisiae deletion strains, locus YLR039C, strain RIC1, hits give low values 0.963 | S. cerevisiae deletion strains, locus YLR058C, strain SHM2, hits give low values 1 | S. cerevisiae deletion strains, locus YLR102C, strain apc9, hits give low values 1.01 | S. cerevisiae deletion strains, locus YLR113W, strain HOG1, hits give low values 0.996 | S. cerevisiae deletion strains, locus YLR221C, strain rsa3, hits give low values 0.981 | S. cerevisiae deletion strains, locus YLR258W, strain gsy2, hits give low values 0.977 | S. cerevisiae deletion strains, locus YLR262C, strain YPT6 (second series), hits give low values 0.925 | S. cerevisiae deletion strains, locus YLR268W, strain sec22, hits give low values 1.01 | S. cerevisiae deletion strains, locus YLR320W, strain mms22, hits give low values 0.97 | S. cerevisiae deletion strains, locus YLR342W, strain FKS1 (second series), hits give low values 1.02 | S. cerevisiae deletion strains, locus YLR342W, strain FKS1, hits give low values 0.971 | S. cerevisiae deletion strains, locus YLR357W, strain rsc2, hits give low values 0.998 | S. cerevisiae deletion strains, locus YLR370C, strain arc18, hits give low values 0.981 | S. cerevisiae deletion strains, locus YLR371W, strain rom2, hits give low values 1.02 | S. cerevisiae deletion strains, locus YLR384C, strain iki3, hits give low values 0.964 | S. cerevisiae deletion strains, locus YLR418C, strain cdc73, hits give low values 0.998 | S. cerevisiae deletion strains, locus YML016C, strain PPZ1, hits give low values 1.01 | S. cerevisiae deletion strains, locus YML032C, strain rad52, hits give low values 1.03 | S. cerevisiae deletion strains, locus YML120C, strain ndi1, hits give low values 0.99 | S. cerevisiae deletion strains, locus YML124C, strain tub3, hits give low values 1.01 | S. cerevisiae deletion strains, locus YMR058W, strain fet3, hits give low values 0.97 | S. cerevisiae deletion strains, locus YMR078C, strain ctf18, hits give low values 1.01 | S. cerevisiae deletion strains, locus YMR125W, strain sto1, hits give low values 0.972 | S. cerevisiae deletion strains, locus YMR129W, hits give low values 0.989 | S. cerevisiae deletion strains, locus YMR205C, strain PFK2, hits give low values 0.962 | S. cerevisiae deletion strains, locus YMR223W, strain ubp8, hits give low values 1.01 | S. cerevisiae deletion strains, locus YMR231W, strain pep5, hits give low values 0.971 | S. cerevisiae deletion strains, locus YMR307W, strain GAS1, hits give low values 1.06 | S. cerevisiae deletion strains, locus YNL067W, strain RPL9B, hits give low values 1.01 | S. cerevisiae deletion strains, locus YNL071W, strain lat1, hits give low values 0.974 | S. cerevisiae deletion strains, locus YNL183C, strain NPR1, hits give low values 0.974 | S. cerevisiae deletion strains, locus YNL209W, strain ssb2, hits give low values 0.979 | S. cerevisiae deletion strains, locus YNL233W, strain BNI4, hits give low values 0.972 | S. cerevisiae deletion strains, locus YNL248C, strain rpa49, hits give low values 0.971 | S. cerevisiae deletion strains, locus YNL250W, strain rad50, hits give low values 1.02 | S. cerevisiae deletion strains, locus YNL271C, strain bni1, hits give low values 1.01 | S. cerevisiae deletion strains, locus YNL298W, strain CLA4, hits give low values 1.01 | S. cerevisiae deletion strains, locus YNL307C, strain MCK1, hits give low values 1.01 | S. cerevisiae deletion strains, locus YNL322C, strain KRE1 (second series), hits give low values 0.985 | S. cerevisiae deletion strains, locus YNR049C, strain mso1, hits give low values 0.969 | S. cerevisiae deletion strains, locus YNR052C, strain pop2, hits give low values 1.02 | S. cerevisiae deletion strains, locus YOL012C, strain htz1 1.88 | S. cerevisiae deletion strains, locus YOL147C, strain pex11, hits give low values 1.02 | S. cerevisiae deletion strains, locus YOR001W, strain rrp6, hits give low values 0.969 | S. cerevisiae deletion strains, locus YOR061W, strain CKA2, hits give low values 1 | S. cerevisiae deletion strains, locus YOR069W, strain VPS5, hits give low values 1.01 | S. cerevisiae deletion strains, locus YOR070C, strain gyp1, hits give low values 0.978 | S. cerevisiae deletion strains, locus YOR080W, strain dia2, hits give low values 0.979 | S. cerevisiae deletion strains, locus YOR083W, strain WHI5, hits give low values 0.981 | S. cerevisiae deletion strains, locus YOR106W, strain vam3, hits give low values 0.955 | S. cerevisiae deletion strains, locus YOR136W, strain idh2, hits give low values 1.02 | S. cerevisiae deletion strains, locus YOR144C, strain elg1, hits give low values 1.03 | S. cerevisiae deletion strains, locus YOR184W, strain ser1, hits give low values 1.01 | S. cerevisiae deletion strains, locus YOR231W, strain MKK1, hits give low values 0.991 | S. cerevisiae deletion strains, locus YOR265W, strain rbl2, hits give low values 0.986 | S. cerevisiae deletion strains, locus YOR270C, strain vph1, hits give low values 0.878 | S. cerevisiae deletion strains, locus YOR290C, strain snf2, hits give low values 0.987 | S. cerevisiae deletion strains, locus YOR316C, strain cot1, hits give low values 1.01 | S. cerevisiae deletion strains, locus YPL051W, strain arl3, hits give low values 0.975 | S. cerevisiae deletion strains, locus YPL078C, strain atp4, hits give low values 0.981 | S. cerevisiae deletion strains, locus YPL106C, strain sse1, hits give low values 0.973 | S. cerevisiae deletion strains, locus YPL240C, strain hsp82, hits give low values 0.98 | S. cerevisiae deletion strains, locus YPL256C, strain CLN2, hits give low values 0.939 | S. cerevisiae deletion strains, locus YPR119W, strain clb2, hits give low values 1.02 | S. cerevisiae deletion strains, locus YPR141C, strain kar3, hits give low values 1.02 | S. cerevisiae deletion strains, locus YPR163C, strain tif3, hits give low values 1.02 | S. cerevisiae deletion strains, locus YPR167C, strain met16, hits give low values 1.01 | S. cerevisiae deletion strains, strain wtn01, hits give low values 1.01 | S. cerevisiae strains, strain wild type, hits give low values 0.998
